Pf growth 96h: Primary qHTS for delayed death inhibitors of the malarial parasite plastid, 96 hour incubation; P. falciparum luciferase reporter growth, 96 h; Potency, µM (titrated, usually from 28.7 µM), hits mostly inhibitors; hit rate 6.9% among 320,000; AID 504834, 2011
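96 h incubation, 37 C, 5% CO2, of luciferase-reporter P. falciparum-infected RBCs (2% hematocrit, 0.05% parasitemia final) with test compounds; endpoint luminescence.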
CHX counter: Cycloheximide Counterscreen for Small Molecule Inhibitors of Shiga Toxin | max response, % | AID 2314, 2010 | cell reporter, cycloheximide protein synthesis inhibition counterscreen | hit rate 12% among 300,000; in the data active means max response mostly above about 13%, no sharp cut-off; inactive means mostly below about 14%; further: read at 38.3 µM for the half of the compounds with a filed dose
NS1 inh: qHTS Assay for Inhibitors of Influenza NS1 Protein Function; Potency, µM (top dose mostly 46.1 µM); hit rate 0.4% among 270,000; AID 2326, 2010; calls by dose curve; further: actives are rising curves; nearly all actives have a fitted effect of over 50% in size
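Compounds were scored for reversing the slow growth caused by influenza A NS1 in S. cerevisiae, measured by optical density at 600 nm. Assay medium contained 2% galactose at pH 6.0; NS1-free yeast of the same strain were the positive control.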
Shiga toxin inh: A qHTS for Small Molecule Inhibitors of Shiga Toxin | Vero cells, Shiga toxin protein synthesis inhibition reporter | inhibition, % at 38.7 µM | hit rate 9.2% among 290,000; in the data active means inhibition mostly above about 28%, no sharp cut-off; inactive means mostly below about 43%
Pf growth 48h: Primary qHTS for delayed death inhibitors of the malarial parasite plastid, 48 hour incubation; P. falciparum luciferase growth in erythrocytes, 48 h; AID 504832, 2011; Potency, µM (series often up to 28.7 µM), most hits filed as inhibitors; hit rate 5.9% among 310,000
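Parasite viability was followed by luminescence of a genomically integrated firefly luciferase. Cultures held 0.1% parasitemia at 2% hematocrit (final), incubated under 5% CO2 at 37 C.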
Each line names hits and unclear results; the compound was inactive in the other large screens. This is a sample that favours compounds with a hit; in the whole collection about 21% have one here. Unless noted, the call rests on the fitted dose curve; in most records, active means well fitted inhibition curve with a large enough effect; inconclusive means small, poorly fitted or top-dose-only effect, or another doubt; inactive means no such curve, though single readings can be large or run the other way.

Cc1ccc(N2C(=O)C3C4C=CC(CNC(=S)Nc5ccc(Cl)cc5)(O4)C3C2=O)cc1 (centres undefined)	Pf growth 96h inconclusive, CHX counter 9.6
Nc1nc(-c2ccc(S(=O)(=O)N3CCCCC3)cc2)cs1	Pf growth 96h 13.1µM, Pf growth 48h inconclusive (no result: CHX counter, NS1 inh, Shiga toxin inh)
COCc1ccc(C(=O)N2CCCC(CNC(=O)c3ccc(F)cc3)C2)o1 (centres undefined)	Pf growth 96h inconclusive
c1csc(C(c2nnnn2C2CCCC2)N2CCCC3(CCCCC3)C2)c1 (centres undefined)	Pf growth 48h 2.08µM (no result: Pf growth 96h)
O=C(CSc1nnc(-c2ccc(OC(F)F)cc2)o1)NCc1cccs1	none (no result: Pf growth 48h)
COc1ccc(NS(=O)(=O)c2csc(C(N)=O)c2)cc1	Pf growth 96h inconclusive, Pf growth 48h 7.4µM
COc1cc(C)c(S(=O)(=O)n2ccc(C)n2)cc1C	Pf growth 96h 14.7µM (no result: Pf growth 48h)
CCOC(=O)C1=C(C)NC(=O)NC1c1c(OCC(=O)N2CCCCC2)ccc2ccccc12 (centres undefined)	Pf growth 48h 12µM
CCCCCn1c(SCC#N)nc2cc(C(=O)NCC3CCCO3)ccc2c1=O (centres undefined)	Pf growth 96h 4.7µM
COc1cc(C(=O)Nc2ccc(O)cc2)ccc1OC(C)=O	none (no result: Pf growth 96h)
COc1cc(OC)cc(C(=O)NC(=S)Nc2nnn(C)n2)c1	none
Cc1cc(C)c[n+](CC(=O)c2ccc(-c3ccccc3)cc2)c1	Pf growth 96h 15µM, Pf growth 48h inconclusive
O=C(c1ccco1)N1N=C(c2ccc(Cl)cc2)CC1(O)C(F)(F)F (centres undefined)	Pf growth 96h inconclusive
CC(NC(=O)c1ccccc1)c1ccc(F)cc1 (centres undefined)	none
COC(=O)c1cc(-c2ccc(OC)c(OC)c2)n[nH]1	none (no result: Pf growth 48h)
CC1CCCC(C)N1C(=O)c1ccc(S(=O)(=O)NCc2ccco2)cc1 (centres undefined)	CHX counter 26.8, Shiga toxin inh 46.3
Cc1nc2cc(-c3cccc(Cl)c3)nn2c(N2CCN(C(=O)c3ccco3)CC2)c1C	CHX counter 28, Shiga toxin inh 102
CCOC(=O)c1sc(=S)n(-c2ccc(OC)cc2)c1N	Pf growth 96h inconclusive, Pf growth 48h inconclusive
O=C(CN1CCCCC1)N1c2ccccc2Oc2ccccc21	Pf growth 96h inconclusive
CC(C)c1cc(C(=O)N2CCCC(Nc3ccc(F)cc3)C2)n[nH]1 (centres undefined)	CHX counter 19
NC1=NC(c2ccccc2)=NC1(NC(=O)c1ccccc1)C(Cl)Cl (centres undefined)	none
O=c1c2cnn(-c3ccccc3)c2nc(-c2cccs2)n1-c1cccc(Cl)c1	Pf growth 96h inconclusive, Pf growth 48h 13µM
O=C(Nc1ccccc1OC(=O)c1ccc(Cl)cc1)c1ccc(Cl)cc1	Pf growth 96h inconclusive, CHX counter 37, Shiga toxin inh 34, Pf growth 48h inconclusive
COc1ccc(Cc2nnc(NC(=O)c3ccc(OC(C)=O)cc3)s2)cc1OC	none
CCOc1ccc(NC(=O)c2cnccn2)cc1	CHX counter 18, Shiga toxin inh 18
Clc1ccc(/C=C/c2nc(Cl)c(-c3ccc(Cl)cc3)c(Cl)n2)cc1	Pf growth 96h inconclusive, Pf growth 48h inconclusive
CCN1CCN(c2nc(C)c3c(n2)CCCC3=O)CC1	none
O=C(NCc1ccncc1)C(=O)C1C(=O)Nc2ccccc21 (centres undefined)	none (no result: NS1 inh)
O=C1NC[C@@H](Cc2cccc3ccccc23)N(CC2(c3ccccc3)CC2)C1=O	Pf growth 96h 13µM, Pf growth 48h 12µM
O=c1oc(/C=C/c2ccc([N+](=O)[O-])s2)nc2ccccc12	Pf growth 96h 0.0828µM, CHX counter 11.7, Pf growth 48h inconclusive
Cc1ccccc1OCCC(=O)Nc1ccc(F)c(Cl)c1	none
COc1cc(SC)ccc1C(=O)Nc1ccccc1	Pf growth 96h inconclusive, CHX counter 37, Shiga toxin inh 94 (no result: Pf growth 48h)
CCCCn1c(N)c(N(CCOC)C(=O)c2cc(-c3ccc(C)cc3)nc3ccccc23)c(=O)[nH]c1=O	Pf growth 96h 12µM, Pf growth 48h inconclusive (no result: CHX counter, NS1 inh, Shiga toxin inh)
OCCC1CN(Cc2cccn2-c2nccs2)CCN1Cc1ccccc1 (centres undefined)	none
Cc1noc(C)c1CSc1ccccc1C(=O)N(C)CC(=O)Nc1cccc(F)c1	none (no result: CHX counter, NS1 inh, Shiga toxin inh)
Cc1nc2ccccn2c1-c1nnco1	none
Cc1ccc(N2CC(C(=O)Nc3ccc(N(C)C)cc3)CC2=O)cc1C (centres undefined)	Pf growth 96h 8.3µM
C=CCCC(=O)NC1CCCc2c1cnn2-c1ccccc1F (centres undefined)	Pf growth 96h inconclusive
CCCN1CCN(C(=O)c2noc3c2COc2ccc(C)cc2-3)CC1	CHX counter 17, Shiga toxin inh 54
Cc1c(Cl)cccc1NC(=S)N=Nc1c(O)n(CN2CCOCC2)c2ccccc12	Pf growth 48h 3.7µM
COc1cc(CN2CCCC(C(=O)N3CCc4ccccc4C3)C2)cc(OC)c1OC (centres undefined)	Pf growth 96h inconclusive, Pf growth 48h inconclusive
CCCCOC(=O)Nc1ccccc1C(N)=O	none
Cc1ccc(N2CCN(c3ccc(NCc4nc5ccccc5n4C)cc3)CC2)cc1	Pf growth 96h 5.2µM, Pf growth 48h 13µM
Cc1c(C)c2ccc(OCC(=O)NCCN3CCOCC3)c(C)c2oc1=O	none
Cc1cc(C)cc(NC(=S)NC2CC3CCCC(C2)N3C2CC2)c1 (centres undefined)	Pf growth 48h inconclusive
O=C(c1cc2c(F)cccc2s1)N1CCCC1	none
Cc1c(Cl)cccc1NC(=O)NCc1ccccn1	CHX counter 15
C=C(C)CSCc1nc2ccccc2[nH]1	CHX counter 37 (no result: Pf growth 96h)
COc1ccc(S(=O)(=O)N2CCOCC2)cc1NC(=O)c1cc(C)oc1C	Pf growth 96h 12µM, Pf growth 48h inconclusive (no result: CHX counter, NS1 inh, Shiga toxin inh)
CCCCCCCCC1=NCCc2c1[nH]c1ccccc21	Pf growth 96h inconclusive
CN1CCC(Oc2ccc(Sc3ccccc3)cc2)CC1	CHX counter 67.5, Shiga toxin inh 63.3
CC(=O)C1C(c2cccc(F)c2)NC(=O)NC1(O)C(F)(F)F (centres undefined)	Pf growth 96h 4.65µM
CCC(CC)NC(=O)COC(=O)c1ccc(NS(=O)(=O)c2ccc3c(c2)OCCO3)cc1	none (no result: Pf growth 96h)
CN(c1ccccc1)S(=O)(=O)c1cccc(C(=O)Nc2cccc(C(=O)NC3CC3)c2)c1	Pf growth 96h 6.57µM, Pf growth 48h 5.22µM (no result: CHX counter, NS1 inh, Shiga toxin inh)
CSc1scc2c1-c1nc(SCC(=O)C(C)(C)C)ncc1CC2	Pf growth 96h 9.28µM, Pf growth 48h 9.28µM
COc1ccc(C(=O)NCCS(=O)(=O)NCc2cccnc2)cc1	none (no result: CHX counter, NS1 inh, Shiga toxin inh)
COc1ccc(N2CCN(C(=O)[C@@H]3CCCN3C3=NS(=O)(=O)c4ccccc43)CC2)cc1	Pf growth 48h inconclusive (no result: CHX counter, NS1 inh, Shiga toxin inh)
CC(C)OC(=O)NC(C)(C)COC(=O)Nc1cccc(Cl)c1	CHX counter 14, Pf growth 48h inconclusive
COc1cc(S(=O)(=O)NCc2ccc(F)cc2)ccc1-n1cnnn1	Pf growth 96h inconclusive
C/C(=N\NC(N)=O)c1ccc(-n2ccnc2)cc1	none (no result: NS1 inh)
